PrP UTR inh = inhibition of PrP 5' UTR reporter expression | cell-based PrP 5' UTR mRNA reporter, plate reader | inhibition, % (test concentration not listed) | 0.35% of 340,000 active; in the data active = inhibition above about 52%; note: 0 = median of the neutral control wells
PriA SSB inh = blocks PriA binding to SSB C-terminal tail | AlphaScreen SSBct-PriA binding, biotinylated peptide | inhibition, % at 33 µM | 0.6% of 430,000 active; in the data active = inhibition mostly above about 37%, no sharp cut-off; inactive = mostly below about 20%;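 note: plate controls were negative control peptide for no effect and reference peptide for full effect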
PfHsp40 yeast = compounds rescuing yeast from Plasmodium falciparum HSP40 toxicity; 0.68% of 340,000 active; growth rescue, % at 12.5 µM; S. cerevisiae expressing PfHsp40, growth rescue, ATP luminescence; in the data active = growth rescue above about 28%, passing the limit was not always enough; inconclusive = no clear call, values can overlap the other calls;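 note: yeast W303a lacking pdr1 and pdr3 grown in galactose medium; growth measured after three days at 30 °C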
BJeLR lethal = BJeLR cell viability loss; 0.17% of 300,000 active; inhibition, % (test concentration not listed); BJeLR (HRASV12) viability, CellTiter-Glo ATP luminescence, 48 h; AID 1554; in the data active = inhibition above about 50%; inconclusive = no clear call, values can overlap the other calls
RecA splice inh = inhibitors of M. tuberculosis RecA intein splicing | P9WHJ3 | cell-free RecA intein splicing, fluorescence | inhibition, % (test concentration not listed) | 0.75% of 290,000 active | AID 2221; in the data active = inhibition above about 30%; inconclusive = no clear call, values can overlap the other calls;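 note: 0% = vehicle wells and 100% = reference inhibitor control wells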
Target sequence (P9WHJ3 whole entry, looked up, canonical isoform): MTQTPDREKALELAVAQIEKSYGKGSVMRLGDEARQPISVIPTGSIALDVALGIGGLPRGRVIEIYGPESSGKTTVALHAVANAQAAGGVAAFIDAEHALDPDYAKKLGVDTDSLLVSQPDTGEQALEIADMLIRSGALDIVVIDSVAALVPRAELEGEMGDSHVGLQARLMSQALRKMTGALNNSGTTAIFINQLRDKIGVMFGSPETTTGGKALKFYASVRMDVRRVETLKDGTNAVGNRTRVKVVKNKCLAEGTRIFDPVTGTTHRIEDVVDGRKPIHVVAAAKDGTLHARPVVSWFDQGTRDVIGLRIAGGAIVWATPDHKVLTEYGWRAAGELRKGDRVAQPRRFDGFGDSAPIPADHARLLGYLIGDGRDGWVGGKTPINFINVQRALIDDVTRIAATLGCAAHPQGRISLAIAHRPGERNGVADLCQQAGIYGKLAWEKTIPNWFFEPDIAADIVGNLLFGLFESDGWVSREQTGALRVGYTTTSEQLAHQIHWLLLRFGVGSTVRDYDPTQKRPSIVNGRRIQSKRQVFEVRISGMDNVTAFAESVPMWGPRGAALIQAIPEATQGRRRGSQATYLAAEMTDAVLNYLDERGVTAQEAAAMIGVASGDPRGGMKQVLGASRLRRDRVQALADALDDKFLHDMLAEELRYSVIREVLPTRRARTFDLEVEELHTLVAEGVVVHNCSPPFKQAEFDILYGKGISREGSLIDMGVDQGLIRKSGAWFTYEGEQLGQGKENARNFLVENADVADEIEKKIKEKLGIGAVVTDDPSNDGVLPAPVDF
PrPC surface inh = cell surface PrPC inhibition, primary TR-FRET screen. P04156. TR-FRET read-out. inhibition, % at 13.8 µM. 0.43% of 370,000 active. AID 720596; in the data active = inhibition above about 24%; note: 0% = median of the test wells and 100% = reference compound wells
An asterisk follows results filed as active; ? = inconclusive; . = not tested or not shown. An excerpt weighted towards active compounds, which were near 1.9% of everything screened.

SMILES	PrP UTR inh	PriA SSB inh	PfHsp40 yeast	BJeLR lethal	RecA splice inh	PrPC surface inh
COc1ccc(-c2nc3ccc(C)cn3c2Cc2cccc(F)c2)cc1OC	.	.	.	.	.	-9
COCc1cc(=O)[nH]c(N=C(N)Nc2ccc(Oc3ccccc3)cc2)n1	.	-7	.	.	.	.
O=[N+]([O-])c1ccc(C=Nn2c(CO)nc3ccccc32)s1	.	7	.	.	.	.
CC(C)c1cc(-c2cc(C(=O)NCc3ccccc3)on2)nc(NCC2CC2)n1	-14	-16	387*	2	6	3
CC(=O)c1ccc(NC(=O)N2CCc3ccccc3C2)cc1	-39	5	-1	105*	1	5
Nc1ccc(CC2=NCCN2)cc1	-20	-14	35*	.	.	8
Cc1ccc(CN2CCC(CNC(=O)Nc3ccccc3F)CC2)cc1	-1	5	55*	-3	-1	-6
OCCCNC(=S)Nc1ccc2nc(-c3ccccn3)c(-c3ccccn3)nc2c1	-5	72*	-1	-11	-122	-33
CCN(CC)c1ccc(C(=O)NN=C(C)c2cccc(OC)c2)cc1	.	2	.	.	.	.

Compound activity deposited in PubChem BioAssay by several laboratories.
